Measurements reported in ChEMBL document CHEMBL3988442, “University of Dundee, Small-Polar-MMV Screening Library” (2021).

What follows are compounds tested against T1, Aspartate--tRNA(Asp/Asn) ligase (Mycobacterium tuberculosis (strain ATCC 25618 / H37Rv)) (UniProt P9WFW3) (assay: Assay for Asp RNA synthetase-1 from Mycobacterium tuberculosis). Conditions: 30 µM.
T1 sequence (whole entry): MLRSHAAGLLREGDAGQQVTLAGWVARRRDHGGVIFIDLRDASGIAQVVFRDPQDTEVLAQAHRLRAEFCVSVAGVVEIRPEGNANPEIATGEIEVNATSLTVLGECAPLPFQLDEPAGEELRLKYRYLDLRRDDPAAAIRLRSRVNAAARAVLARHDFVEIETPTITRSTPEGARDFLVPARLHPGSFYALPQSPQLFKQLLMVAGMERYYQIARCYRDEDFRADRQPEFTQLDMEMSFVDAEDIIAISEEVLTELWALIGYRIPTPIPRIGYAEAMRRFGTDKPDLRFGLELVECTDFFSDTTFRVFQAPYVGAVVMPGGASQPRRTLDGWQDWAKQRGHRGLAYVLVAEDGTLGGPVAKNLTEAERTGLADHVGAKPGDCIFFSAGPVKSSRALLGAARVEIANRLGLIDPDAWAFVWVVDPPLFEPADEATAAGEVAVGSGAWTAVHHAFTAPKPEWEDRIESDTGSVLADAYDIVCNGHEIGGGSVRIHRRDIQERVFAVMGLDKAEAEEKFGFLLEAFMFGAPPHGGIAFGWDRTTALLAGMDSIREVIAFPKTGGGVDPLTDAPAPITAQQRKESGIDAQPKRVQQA
Assay type: functional
Design: scale not given: in the data most compounds retested in dose-response had high values
`c1nc(N2CCCCC2Cn2cncn2)c2ccsc2n1` (stereo not given) gave a Percent Effect of -0.379%. `FC(F)(F)C1CCCn2c(CNCc3ccsc3)nnc21` (stereo not given) was tested, and the Percent Effect was -1.78%. In the case of `CCn1cc(CN(C)C(=O)c2cccc(CCC(C)(C)O)c2)cn1`, the Percent Effect is reported as -0.126%. Compound `COc1ncccc1NC(=O)N1CCC(CN2CCOCC2)CC1` has a Percent Effect of -3.02%. With `Cn1nccc1C(=O)N1CCOC(Cc2cccc(C(F)(F)F)c2)C1` (stereo not given) the Percent Effect was -2.91%. Work on `CCn1nc(C)c(CNC(=O)c2cn(CC3CCCO3)nn2)c1C` (stereo not given) yielded a Percent Effect of -4.13%. Compound `c1ccc2c(N3CCCCC3Cn3cncn3)ncnc2c1` (stereo not given) has a Percent Effect of 0.172%. With `Cc1cc(F)ccc1OC1(C(=O)O)CCN(Cc2cccnc2N)CC1` the Percent Effect was -3.76%. `CC(C)c1cccc(CSc2nnc(CN3CCCC3=O)o2)n1` showed a Percent Effect of 1.44%. In the case of `CCOc1ncccc1CNC(=O)N1CCCC1c1ccncc1` (stereo not given), the Percent Effect is reported as -0.287%. `Cc1ccc(CN2CCN(CC3CC3)[C@@H]3CS(=O)(=O)C[C@@H]32)cc1C` was tested, and the Percent Effect was -3.05%. `CSCc1nc(C(C)(C)NC(=O)OC(C)(C)C)no1` showed a Percent Effect of -0.954%. With `CCN(CC(=O)NC)C(=O)Cc1nc(-c2ccco2)oc1C` the Percent Effect was -4.7%. `CCCC(C)CN1CCC(n2cc(C3CCCC3)nn2)CC1` (stereo not given) showed a Percent Effect of 2.26%. With `Cc1cc(N2CCN(Cc3ccc(C)o3)CC2)cc(C)n1` the Percent Effect was -1.34%. Work on `O=C(NCCCc1ccncc1)C1CCCN(Cc2ccco2)C1` (stereo not given) yielded a Percent Effect of 2.17%. Compound `Cc1cc(CN(C)C2CCCN(c3cccnn3)C2)on1` (stereo not given) has a Percent Effect of 0.172%. In the case of `COc1cccc(S(=O)(=O)CCN2CCCCC2)c1`, the Percent Effect is reported as 3.32%. Compound `CCS(=O)(=O)c1ccc(N2CCC(NC(=O)c3cnn(C)c3)CC2)cc1` has a Percent Effect of -0.471%. Compound `CC(C)SCC(=O)N1CCc2c(nc(N(C)C)nc2N(C)C)C1` has a Percent Effect of -3.12%. With `CC(=O)Nc1c(C)cnn1Cc1cc(F)ccc1F` the Percent Effect was 2.1%. `CC(=O)N1CCCN(c2nccc(-c3cn(C)nc3C)n2)CC1` showed a Percent Effect of -4.22%. `Cc1ccc(C2COCCN2C(=O)c2ccc(N(C)C)cc2)o1` (stereo not given) was tested, and the Percent Effect was -0.816%. `CC(NC(=O)Cn1cccn1)c1cccnc1` (stereo not given) showed a Percent Effect of -1.34%. `CN(CCNC(=O)N1CCN(Cc2ccon2)CC1)C1CCCC1` was tested, and the Percent Effect was -5.04%. `CN(Cc1csc(-c2cccs2)n1)C(=O)CCn1ccccc1=O` showed a Percent Effect of -1.85%. `CCc1nc(C)c(C(=O)N2C[C@H]3CC[C@@H]2CN(S(=O)(=O)N(C)C)C3)s1` was tested, and the Percent Effect was -1.85%. Compound `Cc1ccc(S(=O)(=O)NCCNC(=O)c2ccoc2)cc1F` has a Percent Effect of -4.4%. `CC(O)CN1CCN(C(=O)c2cnn(-c3ccc(Cl)cc3)c2)CC1` (stereo not given) showed a Percent Effect of -5.67%. `CC(C)n1ccnc1C1CCCN(c2ccccn2)C1` (stereo not given) showed a Percent Effect of -2.15%. Compound `O=C(NCCCn1cccn1)N1CCCC1c1ccncc1` (stereo not given) has a Percent Effect of -0.931%. Compound `CC(C)CN1CCc2[nH]cnc2C12CCN(C(=O)c1cccnc1)CC2` has a Percent Effect of 1.3%. Compound `O=C(CCNS(=O)(=O)c1ccccc1)NCc1ccoc1` has a Percent Effect of -2.82%. Work on `CCCNC(=O)CCNC(=O)Cc1nc(-c2ccco2)oc1C` yielded a Percent Effect of 2.08%. Compound `O=C(O)C(c1ccc2c(c1)OCO2)N1CCC(C(=O)N2CCCC2)CC1` (stereo not given) has a Percent Effect of -0.103%. Work on `CN(CCO)Cc1nnc(C2CCN(C3CCCCC3)CC2)n1C` yielded a Percent Effect of 4.1%. `CS(=O)(=O)NCC(=O)N1CCCC1c1noc(C2CC2)n1` (stereo not given) was tested, and the Percent Effect was 0.264%. For `COCc1nc(CN2CCC3(CCCO3)CCC2=O)no1` (stereo not given), the Percent Effect was -3.94%. Work on `O=C(Nc1cccc(OCc2cccc(F)c2)c1)C1COCCO1` (stereo not given) yielded a Percent Effect of 0.563%. In the case of `CCn1nc(C)c(CCn2ccnc2-c2cc3n(n2)CCCNC3)c1C`, the Percent Effect is reported as -1.76%.
